The values below come from PMC7862700, “An all-to-all approach to the identification of sequence-specific readers for epigenetic DNA modifications on cytosine”.

Test in all cases: DAPPL (digital affinity profiling via proximity ligation, sequencing); 10 mM Tris-HCl pH 7.5, 50 mM NaCl, 1 mM DTT, 4% glycerol, room temperature, 30 min; GST-TFs on glutathione beads, 16-mer random dsDNA library, 0.1% formaldehyde crosslink after washing; high values mean tight binding
The target in assay [1] is T1, FEV (Homo sapiens, UniProt Q99581 1-238).
T1 sequence: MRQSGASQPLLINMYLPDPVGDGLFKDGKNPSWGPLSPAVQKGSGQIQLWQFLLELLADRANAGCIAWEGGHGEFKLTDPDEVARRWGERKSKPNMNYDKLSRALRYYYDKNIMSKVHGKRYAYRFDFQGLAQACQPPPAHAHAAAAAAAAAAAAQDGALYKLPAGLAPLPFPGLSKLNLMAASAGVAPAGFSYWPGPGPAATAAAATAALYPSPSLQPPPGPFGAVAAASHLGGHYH
The conditions noted are these: protein: recombinant; tags: N-terminal GST; dsDNA, one strand shown. The method, boiled down:
(§1)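 Sequencing on an Illumina NextSeq500 followed washing, crosslinking with 0.1% formaldehyde, proximity ligation (BsaI/T4 ligase, 1 h, 37 °C) and PCR amplification of pools that had been incubated for 30 min at room temperature with 200 nmole of a random double-stranded 16-mer DNA library in Tris/NaCl/DTT/glycerol buffer. Each pool held DNA-barcoded human transcription factors, expressed in yeast as GST fusions and captured on glutathione beads, plus a tag-only sample. Binding signal is a hexamer's read frequency for a factor divided by its frequency in the tag-only sample.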

Assay [2] addresses ETV5 (Homo sapiens, UniProt P41161 1-510). The note with it: protein: recombinant; tags: N-terminal GST; dsDNA, one strand shown. The gist of the method: as §1
Assay [3] deals with HSF1 (Homo sapiens, UniProt Q00613 1-529). The conditions noted are these: protein: recombinant; tags: N-terminal GST; chain copies: 3; dsDNA, one strand shown. The method, boiled down: as §1
Chain of HSF1 (Q00613 whole entry): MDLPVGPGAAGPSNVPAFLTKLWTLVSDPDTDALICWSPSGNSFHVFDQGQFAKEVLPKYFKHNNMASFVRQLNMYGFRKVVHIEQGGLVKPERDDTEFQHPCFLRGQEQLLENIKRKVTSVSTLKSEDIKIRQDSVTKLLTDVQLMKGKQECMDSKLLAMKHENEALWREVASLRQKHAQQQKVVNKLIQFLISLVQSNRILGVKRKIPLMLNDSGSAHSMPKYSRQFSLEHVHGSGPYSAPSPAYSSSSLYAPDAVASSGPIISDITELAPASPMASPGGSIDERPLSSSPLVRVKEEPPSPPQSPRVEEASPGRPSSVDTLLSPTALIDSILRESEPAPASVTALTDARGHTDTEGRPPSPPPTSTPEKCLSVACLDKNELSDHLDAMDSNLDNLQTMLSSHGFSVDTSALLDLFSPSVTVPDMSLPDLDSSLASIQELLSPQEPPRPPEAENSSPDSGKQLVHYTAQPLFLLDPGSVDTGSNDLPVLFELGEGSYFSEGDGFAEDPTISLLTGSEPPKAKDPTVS
For assay [4], the target named is T2, SPIC (Homo sapiens, UniProt Q8N5J4 1-248).
T2 sequence: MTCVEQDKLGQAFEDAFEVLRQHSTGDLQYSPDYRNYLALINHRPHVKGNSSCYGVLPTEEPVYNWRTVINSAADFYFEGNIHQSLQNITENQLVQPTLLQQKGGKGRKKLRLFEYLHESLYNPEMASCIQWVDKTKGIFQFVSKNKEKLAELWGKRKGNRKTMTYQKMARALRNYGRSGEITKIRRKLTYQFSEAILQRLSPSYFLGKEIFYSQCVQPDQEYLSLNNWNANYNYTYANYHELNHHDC
The note with it: protein: recombinant; tags: N-terminal GST; dsDNA, one strand shown. The method, boiled down:
as §1

The target of assay [5] is ELF4 (Homo sapiens, UniProt Q99607 1-663). The note with it: protein: recombinant; tags: N-terminal GST; dsDNA, one strand shown. The method, boiled down:
as §1

Assay [6] concerns the target T3, ELK4 (Homo sapiens, UniProt P28324-2 1-405).
T3 sequence: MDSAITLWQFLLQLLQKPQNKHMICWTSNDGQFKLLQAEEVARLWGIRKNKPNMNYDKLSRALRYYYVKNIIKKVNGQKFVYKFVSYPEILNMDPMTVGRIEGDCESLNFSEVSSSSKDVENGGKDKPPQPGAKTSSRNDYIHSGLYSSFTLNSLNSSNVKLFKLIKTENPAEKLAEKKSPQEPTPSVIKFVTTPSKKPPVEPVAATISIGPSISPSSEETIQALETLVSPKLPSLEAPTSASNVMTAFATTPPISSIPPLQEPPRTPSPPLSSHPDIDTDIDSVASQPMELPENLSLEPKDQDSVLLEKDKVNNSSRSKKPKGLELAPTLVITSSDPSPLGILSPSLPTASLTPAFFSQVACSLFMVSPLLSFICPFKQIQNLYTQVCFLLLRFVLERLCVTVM
The note with it: protein: recombinant; tags: N-terminal GST; dsDNA, one strand shown. The method, boiled down: as §1

The target in assay [7] is T4, ETV2 (Homo sapiens, UniProt O00321 1-342).
T4 sequence: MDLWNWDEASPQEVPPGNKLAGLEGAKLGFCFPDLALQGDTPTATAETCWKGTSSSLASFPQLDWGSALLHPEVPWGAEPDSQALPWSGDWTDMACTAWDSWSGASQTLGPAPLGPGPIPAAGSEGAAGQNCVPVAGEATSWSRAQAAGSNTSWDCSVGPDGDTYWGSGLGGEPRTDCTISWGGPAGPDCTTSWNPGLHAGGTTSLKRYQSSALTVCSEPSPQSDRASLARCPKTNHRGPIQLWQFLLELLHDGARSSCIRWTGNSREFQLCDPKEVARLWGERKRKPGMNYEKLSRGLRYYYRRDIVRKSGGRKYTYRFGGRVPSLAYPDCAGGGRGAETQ
The note with it: protein: recombinant; tags: N-terminal GST; dsDNA, one strand shown. The method, boiled down:
as §1

The target of assay [8] is T5, ELF3 (Homo sapiens, UniProt P78545 1-371).
T5 sequence: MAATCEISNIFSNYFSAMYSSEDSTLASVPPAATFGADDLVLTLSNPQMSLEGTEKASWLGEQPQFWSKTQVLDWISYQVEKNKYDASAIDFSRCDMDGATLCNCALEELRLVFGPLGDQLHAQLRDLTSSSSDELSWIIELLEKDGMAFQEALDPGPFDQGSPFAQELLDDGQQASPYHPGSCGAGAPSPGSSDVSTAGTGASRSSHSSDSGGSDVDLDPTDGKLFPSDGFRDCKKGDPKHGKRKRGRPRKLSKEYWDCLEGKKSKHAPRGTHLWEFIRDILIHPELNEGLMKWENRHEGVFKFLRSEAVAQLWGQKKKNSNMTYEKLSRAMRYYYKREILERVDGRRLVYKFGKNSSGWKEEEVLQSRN
The note with it: protein: recombinant; tags: N-terminal GST; dsDNA, one strand shown. The gist of the method:
as §1

Assay [9] deals with CRX (Homo sapiens, UniProt O43186 1-299). The note with it: protein: recombinant; tags: N-terminal GST; dsDNA, one strand shown. The method, boiled down:
as §1

The target in assay [10] is ETV1 (Homo sapiens, UniProt P50549 1-477). The conditions noted are these: protein: recombinant; tags: N-terminal GST; dsDNA, one strand shown. The method, boiled down:
as §1

For assay [11], the target named is T6, ERF (Homo sapiens, UniProt P50548 1-548).
T6 sequence: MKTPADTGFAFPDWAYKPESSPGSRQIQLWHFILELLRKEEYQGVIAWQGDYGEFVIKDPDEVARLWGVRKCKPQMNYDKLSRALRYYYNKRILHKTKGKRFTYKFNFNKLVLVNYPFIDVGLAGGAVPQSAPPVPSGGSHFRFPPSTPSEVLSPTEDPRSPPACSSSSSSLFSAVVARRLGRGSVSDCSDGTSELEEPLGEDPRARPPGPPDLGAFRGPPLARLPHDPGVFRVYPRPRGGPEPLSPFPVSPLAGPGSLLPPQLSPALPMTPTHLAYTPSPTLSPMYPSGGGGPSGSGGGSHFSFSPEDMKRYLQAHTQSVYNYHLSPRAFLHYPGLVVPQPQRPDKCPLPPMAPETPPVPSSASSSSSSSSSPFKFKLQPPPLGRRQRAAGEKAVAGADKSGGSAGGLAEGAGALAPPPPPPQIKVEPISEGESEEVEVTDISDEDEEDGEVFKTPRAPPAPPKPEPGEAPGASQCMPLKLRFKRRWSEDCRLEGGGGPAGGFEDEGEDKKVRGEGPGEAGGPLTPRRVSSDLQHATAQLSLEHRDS
The conditions noted are these: protein: recombinant; tags: N-terminal GST; dsDNA, one strand shown. The method, boiled down:
as §1

For assay [12], the target named is T7, ETV3L (Homo sapiens, UniProt Q6ZN32 1-361).
T7 sequence: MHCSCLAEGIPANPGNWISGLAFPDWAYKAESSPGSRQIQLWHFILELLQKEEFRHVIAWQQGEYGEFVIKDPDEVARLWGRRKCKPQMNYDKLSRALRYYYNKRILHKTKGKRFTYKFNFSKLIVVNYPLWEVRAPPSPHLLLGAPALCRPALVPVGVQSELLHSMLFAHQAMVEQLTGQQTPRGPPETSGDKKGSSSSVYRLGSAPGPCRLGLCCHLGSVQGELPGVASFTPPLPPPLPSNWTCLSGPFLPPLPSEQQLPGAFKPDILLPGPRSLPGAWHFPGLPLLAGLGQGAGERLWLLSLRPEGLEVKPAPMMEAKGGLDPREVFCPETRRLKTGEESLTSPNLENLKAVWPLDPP
The note with it: protein: recombinant; tags: N-terminal GST; dsDNA, one strand shown. The gist of the method: as §1

The target of assay [13] is T8, ETS2 (Homo sapiens, UniProt P15036 1-469).
T8 sequence: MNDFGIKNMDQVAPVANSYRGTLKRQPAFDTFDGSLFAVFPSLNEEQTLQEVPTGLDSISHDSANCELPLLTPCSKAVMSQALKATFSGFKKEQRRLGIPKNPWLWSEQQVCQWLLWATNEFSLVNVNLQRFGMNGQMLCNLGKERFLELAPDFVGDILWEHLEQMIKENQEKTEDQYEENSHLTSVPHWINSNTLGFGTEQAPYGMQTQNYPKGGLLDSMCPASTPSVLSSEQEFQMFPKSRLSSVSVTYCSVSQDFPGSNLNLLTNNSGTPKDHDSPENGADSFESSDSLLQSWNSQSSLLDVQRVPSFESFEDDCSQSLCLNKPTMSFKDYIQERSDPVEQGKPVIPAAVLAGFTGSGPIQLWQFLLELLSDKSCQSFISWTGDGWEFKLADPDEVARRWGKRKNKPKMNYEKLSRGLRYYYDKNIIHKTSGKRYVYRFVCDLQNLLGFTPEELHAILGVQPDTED
The note with it: protein: recombinant; tags: N-terminal GST; dsDNA, one strand shown. The gist of the method:
as §1

Assay [14] concerns the target T9, SPDEF (Homo sapiens, UniProt O95238 1-335).
T9 sequence: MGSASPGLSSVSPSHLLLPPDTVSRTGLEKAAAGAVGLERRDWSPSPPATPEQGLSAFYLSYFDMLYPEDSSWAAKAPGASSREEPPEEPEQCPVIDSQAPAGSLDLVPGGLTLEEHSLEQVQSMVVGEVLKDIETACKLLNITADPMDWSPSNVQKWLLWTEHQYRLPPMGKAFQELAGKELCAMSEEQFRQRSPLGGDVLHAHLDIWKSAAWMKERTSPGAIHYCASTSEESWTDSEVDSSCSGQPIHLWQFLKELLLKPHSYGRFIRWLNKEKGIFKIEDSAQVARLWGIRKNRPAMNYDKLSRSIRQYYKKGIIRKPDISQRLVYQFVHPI
The conditions noted are these: protein: recombinant; tags: N-terminal GST; dsDNA, one strand shown. The method, boiled down: as §1

The target in assay [15] is T10, ETV7 (Homo sapiens, UniProt Q9Y603 1-341).
T10 sequence: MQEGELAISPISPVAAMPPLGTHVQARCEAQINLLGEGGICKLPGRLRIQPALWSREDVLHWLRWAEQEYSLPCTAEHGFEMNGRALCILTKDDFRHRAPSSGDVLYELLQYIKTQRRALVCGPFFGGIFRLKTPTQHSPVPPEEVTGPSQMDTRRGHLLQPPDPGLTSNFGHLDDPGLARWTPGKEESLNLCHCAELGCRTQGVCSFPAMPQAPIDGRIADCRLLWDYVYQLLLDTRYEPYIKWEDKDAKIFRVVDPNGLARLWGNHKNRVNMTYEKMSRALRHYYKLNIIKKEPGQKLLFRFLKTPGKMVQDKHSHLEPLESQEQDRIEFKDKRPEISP
The conditions noted are these: protein: recombinant; tags: N-terminal GST; dsDNA, one strand shown. The method, boiled down: as §1

Assay [16] concerns the target T11, ELF5 (Homo sapiens, UniProt Q9UKW6-2 1-255).
T11 sequence: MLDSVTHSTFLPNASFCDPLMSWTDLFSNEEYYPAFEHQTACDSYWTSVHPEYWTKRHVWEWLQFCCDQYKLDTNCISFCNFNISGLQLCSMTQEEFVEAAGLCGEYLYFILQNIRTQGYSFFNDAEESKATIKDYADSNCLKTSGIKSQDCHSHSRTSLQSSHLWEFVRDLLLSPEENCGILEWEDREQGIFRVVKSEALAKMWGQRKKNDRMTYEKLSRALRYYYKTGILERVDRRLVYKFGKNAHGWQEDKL
The note with it: protein: recombinant; tags: N-terminal GST; dsDNA, one strand shown. The gist of the method: as §1

For assay [17], the target named is T12, ETV3 (Homo sapiens, UniProt P41162-2 1-143).
T12 sequence: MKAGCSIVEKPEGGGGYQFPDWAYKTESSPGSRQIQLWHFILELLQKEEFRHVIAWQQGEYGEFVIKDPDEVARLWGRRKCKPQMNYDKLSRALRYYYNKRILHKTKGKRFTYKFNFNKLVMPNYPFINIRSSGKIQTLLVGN
The note with it: protein: recombinant; tags: N-terminal GST; dsDNA, one strand shown. The method, boiled down:
as §1

In assay [18] the target is ETV6 (Homo sapiens, UniProt P41212 1-452). The conditions noted are these: protein: recombinant; tags: N-terminal GST; dsDNA, one strand shown. The method, boiled down:
as §1

Chain of ETV5 (P41161 whole entry): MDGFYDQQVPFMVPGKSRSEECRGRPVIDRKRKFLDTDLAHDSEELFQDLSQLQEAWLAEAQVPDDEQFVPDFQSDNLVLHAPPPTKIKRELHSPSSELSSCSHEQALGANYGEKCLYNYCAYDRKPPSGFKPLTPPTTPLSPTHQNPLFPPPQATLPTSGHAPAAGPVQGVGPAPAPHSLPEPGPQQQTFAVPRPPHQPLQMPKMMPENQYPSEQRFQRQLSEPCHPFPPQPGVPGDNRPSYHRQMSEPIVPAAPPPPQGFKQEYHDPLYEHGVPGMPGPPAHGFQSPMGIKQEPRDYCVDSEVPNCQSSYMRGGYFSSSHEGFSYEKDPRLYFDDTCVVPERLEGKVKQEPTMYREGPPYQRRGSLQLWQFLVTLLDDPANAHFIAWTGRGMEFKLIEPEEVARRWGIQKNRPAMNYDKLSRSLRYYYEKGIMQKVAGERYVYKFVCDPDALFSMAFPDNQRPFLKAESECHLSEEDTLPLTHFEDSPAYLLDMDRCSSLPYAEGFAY
Chain of ETV6 (P41212 whole entry): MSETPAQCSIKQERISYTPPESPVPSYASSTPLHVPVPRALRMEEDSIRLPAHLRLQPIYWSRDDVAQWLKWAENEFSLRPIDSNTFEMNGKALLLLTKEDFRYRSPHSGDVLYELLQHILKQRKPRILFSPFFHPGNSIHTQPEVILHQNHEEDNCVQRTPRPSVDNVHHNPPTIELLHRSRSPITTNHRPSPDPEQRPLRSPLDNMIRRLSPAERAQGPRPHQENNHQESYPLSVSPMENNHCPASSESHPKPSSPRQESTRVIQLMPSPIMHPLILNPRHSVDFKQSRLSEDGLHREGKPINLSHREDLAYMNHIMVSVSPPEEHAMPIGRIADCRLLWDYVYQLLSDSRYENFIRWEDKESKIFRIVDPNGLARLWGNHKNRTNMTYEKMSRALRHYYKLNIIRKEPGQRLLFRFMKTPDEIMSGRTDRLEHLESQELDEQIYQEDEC
Chain of ETV1 (P50549 whole entry): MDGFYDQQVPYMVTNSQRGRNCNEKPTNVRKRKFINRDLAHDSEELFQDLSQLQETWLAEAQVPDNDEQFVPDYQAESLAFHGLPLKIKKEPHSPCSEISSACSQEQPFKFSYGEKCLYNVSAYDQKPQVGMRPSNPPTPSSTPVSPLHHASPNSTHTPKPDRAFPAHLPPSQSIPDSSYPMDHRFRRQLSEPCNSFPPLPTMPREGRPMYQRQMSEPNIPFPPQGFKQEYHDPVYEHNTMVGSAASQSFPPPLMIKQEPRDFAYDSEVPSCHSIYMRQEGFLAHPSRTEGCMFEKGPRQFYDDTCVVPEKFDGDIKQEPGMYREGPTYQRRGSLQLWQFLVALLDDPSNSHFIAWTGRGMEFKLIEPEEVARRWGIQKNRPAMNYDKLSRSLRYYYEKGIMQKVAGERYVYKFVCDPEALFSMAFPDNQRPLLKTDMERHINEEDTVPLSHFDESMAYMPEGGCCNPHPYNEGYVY
Chain of CRX (O43186 whole entry): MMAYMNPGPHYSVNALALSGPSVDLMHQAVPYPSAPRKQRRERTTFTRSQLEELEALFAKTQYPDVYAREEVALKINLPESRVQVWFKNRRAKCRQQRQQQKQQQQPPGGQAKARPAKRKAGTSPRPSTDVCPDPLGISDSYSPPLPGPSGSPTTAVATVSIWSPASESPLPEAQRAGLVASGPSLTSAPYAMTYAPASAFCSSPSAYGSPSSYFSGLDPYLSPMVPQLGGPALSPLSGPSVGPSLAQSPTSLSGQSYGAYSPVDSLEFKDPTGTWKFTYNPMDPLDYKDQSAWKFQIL
Chain of ELF4 (Q99607 whole entry): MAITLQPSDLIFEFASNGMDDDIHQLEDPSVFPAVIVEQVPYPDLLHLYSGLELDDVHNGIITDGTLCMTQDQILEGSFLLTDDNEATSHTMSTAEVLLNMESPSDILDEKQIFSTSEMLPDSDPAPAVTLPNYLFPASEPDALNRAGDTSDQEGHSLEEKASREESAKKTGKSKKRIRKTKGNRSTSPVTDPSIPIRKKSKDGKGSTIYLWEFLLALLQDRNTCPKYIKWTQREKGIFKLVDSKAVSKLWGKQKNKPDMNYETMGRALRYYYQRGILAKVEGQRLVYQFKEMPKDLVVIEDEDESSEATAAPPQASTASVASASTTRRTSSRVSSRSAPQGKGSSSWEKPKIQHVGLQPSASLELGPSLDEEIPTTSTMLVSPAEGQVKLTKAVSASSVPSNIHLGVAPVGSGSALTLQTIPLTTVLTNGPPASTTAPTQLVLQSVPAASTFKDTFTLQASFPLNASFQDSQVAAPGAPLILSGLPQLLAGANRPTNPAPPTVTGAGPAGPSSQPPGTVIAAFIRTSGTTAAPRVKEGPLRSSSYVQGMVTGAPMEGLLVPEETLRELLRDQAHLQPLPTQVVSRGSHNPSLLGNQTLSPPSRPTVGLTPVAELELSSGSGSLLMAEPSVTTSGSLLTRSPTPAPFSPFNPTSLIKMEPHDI

CTACCG: the binding signal in assay [1] was 1.7 fold enrichment (6-mer frequency, TF over GST control); in [2] it was 1.64 fold enrichment (6-mer frequency, TF over GST control); in [3], 1.16 fold enrichment (6-mer frequency, TF over GST control); in assay [4], 1.62 fold enrichment (6-mer frequency, TF over GST control); in [5] it was 1.59 fold enrichment (6-mer frequency, TF over GST control); in [6], 1.38 fold enrichment (6-mer frequency, TF over GST control). In addition, the binding signal in assay [7] is 1.47 fold enrichment (6-mer frequency, TF over GST control); in assay [8] it was 1.67 fold enrichment (6-mer frequency, TF over GST control); in assay [9], 1.02 fold enrichment (6-mer frequency, TF over GST control); in [10] it was 1.62 fold enrichment (6-mer frequency, TF over GST control); in assay [11] it was 1.62 fold enrichment (6-mer frequency, TF over GST control); in [12], 1.69 fold enrichment (6-mer frequency, TF over GST control). For the same sequence, the binding signal is 1.63 fold enrichment (6-mer frequency, TF over GST control) in [13]; 1.63 fold enrichment (6-mer frequency, TF over GST control) in assay [14]; 1.54 fold enrichment (6-mer frequency, TF over GST control) in [15]; 1.64 fold enrichment (6-mer frequency, TF over GST control) in assay [16]; 1.58 fold enrichment (6-mer frequency, TF over GST control) in assay [17]; 1.53 fold enrichment (6-mer frequency, TF over GST control) in [18].
